The values that follow come from PubChem BioAssay (Tox21).

Inconclusive results are not listed. Unmarked numbers belong to inactive results. Activity calls are given as the source filed them. Calls come from the whole dose curve.
% is set by controls: 0 for no effect and ±100 for the full control effect; potency is the fitted concentration of half-maximal effect.

Thyrotropin receptor (Homo sapiens), sequence (P16473 whole entry, looked up): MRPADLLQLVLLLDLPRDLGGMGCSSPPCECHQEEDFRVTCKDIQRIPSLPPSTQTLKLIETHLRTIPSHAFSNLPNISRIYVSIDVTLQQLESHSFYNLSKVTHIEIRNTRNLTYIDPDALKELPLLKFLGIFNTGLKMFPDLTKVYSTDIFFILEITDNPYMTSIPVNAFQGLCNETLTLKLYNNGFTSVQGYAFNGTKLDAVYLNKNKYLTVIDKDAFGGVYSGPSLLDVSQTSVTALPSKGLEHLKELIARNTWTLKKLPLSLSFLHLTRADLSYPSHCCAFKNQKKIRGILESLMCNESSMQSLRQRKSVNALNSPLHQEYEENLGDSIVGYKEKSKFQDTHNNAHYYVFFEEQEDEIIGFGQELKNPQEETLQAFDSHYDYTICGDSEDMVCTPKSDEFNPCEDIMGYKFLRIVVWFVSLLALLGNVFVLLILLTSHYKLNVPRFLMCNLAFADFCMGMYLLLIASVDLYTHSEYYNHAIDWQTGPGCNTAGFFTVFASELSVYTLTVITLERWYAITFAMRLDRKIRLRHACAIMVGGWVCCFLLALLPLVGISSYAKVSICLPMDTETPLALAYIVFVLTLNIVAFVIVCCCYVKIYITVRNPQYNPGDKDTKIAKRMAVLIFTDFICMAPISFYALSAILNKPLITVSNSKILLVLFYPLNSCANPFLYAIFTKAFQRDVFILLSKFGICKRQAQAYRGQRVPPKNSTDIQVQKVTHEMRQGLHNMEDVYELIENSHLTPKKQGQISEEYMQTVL

The test addresses Thyrotropin receptor (Homo sapiens) (UniProt P16473). Put plainly: qHTS assay to identify small molecule agonists of the thyroid stimulating hormone receptor (TSHR) signaling pathway (AID 1224843). Note: nearly all actives have a fitted effect of over 45% in size. Conditions: TSHR-HEK293 cells, cAMP HTRF, agonist mode, 30 min; series mostly up to 92.4 µM; activation: at the top concentration. The source says:
National Center for Advancing Translational Sciences [NCATS]
NIH Chemical Genomics Center [NCGC]
U.S. Environmental Protection Agency [EPA]
National Institutes of Environmental Health Sciences [NIEHS]
National Toxicology Program [NTP]
U.S. Food and Drug Administration [FDA]
TSHR is the receptor for thyrotropin (thyroid stimulating hormone or TSH), a member of the glycoprotein hormone family. TSH is released by the anterior pituitary gland and is the main regulator of thyroid gland growth and development. Upon binding circulating thyrotropin, a G-protein signal cascade activates adenylyl cyclase and […] cAMP concentration is increased. cAMP is a key second messenger involved extensively in cellular signal transduction pathways associated with the majority of G-protein coupled receptors (GPCRs). The activation of these GPCRs by neurotransmitters, lipids, nucleotides, peptides and hormones results in the activation or the inhibition of plasma membrane-bound adenylate cyclase through heterotrimeric G-proteins. A cell-based TSHR assay was used to screen the Tox21 10K library for compounds that can modulate TSHR in agonist mode.
Tox21 Assay Protocol Summary:
TSHR-Hek293 cells were dispensed at 800 cells/4uL/well in 1536-well white plates using a Multidrop dispenser. […] The plates were incubated at room temperature for 30 min. 2.5 ul/well of cAMP-d2 and 2.5ul/well of anti-cAMP-cryptate was added respectively into the assay plates using a Flying Reagent Dispenser. After 1 hr incubation at room temperature, the fluorescence intensity in the plates was measured using an Envision plate reader. Each test compound was measured at 15 concentrations and in triplicates.
On the technique in general: In qHTS, concentration-response curves come from the screen itself.
Turning to `CCCCC(=O)O[C@]1(C(=O)CO)[C@H](C)C[C@H]2[C@@H]3CCC4=CC(=O)C=C[C@]4(C)[C@@]3(F)[C@@H](O)C[C@@]21C`, the “activation” value was 0.628% [at 42.5 µM].
On the same count and under the same terms, the value for `CC/C=C\CCOC(=O)C(C)C` was 4.44%; that for `O=C(O)c1cccc(Cl)c1Cl` was -1.34%.
Same read-out and setting: the value for `CC(C)O` was 4%; that for `C[C@@H]1CN(c2c(F)c(F)c3c(=O)c(C(=O)O)cn(C4CC4)c3c2F)C[C@H](C)N1` was -4.01% [at 19 µM]; that for `CCCOc1ccc2c(c1)CC[C@@H]1[C@@H]2CC[C@]2(C)C(OC)CC[C@@H]12` (stereo not given in full) was 1.33% [at 42.5 µM].
The same measure, in the same setting: the value for `C/C(=N\O)[C@@H](C)NCC(C)(C)CN[C@H](C)/C(C)=N/O` was -1.77% [at 42.5 µM]; that for `FC(F)(F)C(Cl)(Cl)Cl` was -3.4%; that for `CCN(CC)CCNC(=O)COc1ccc(Cl)cc1` was -1.42% [at 42.5 µM].
Turning to `CCOC(=O)c1cc(=O)c2c(OCC(COc3cccc4oc(C(=O)OCC)cc(=O)c34)OC(=O)[C@@H](N)CCCCN)cccc2o1`, the “activation” value was 4.85% [at 42.5 µM].
On the same count and under the same terms, to `Cc1cccc(C)c1NC(=O)CN1CCCCCC1` belongs -0.303% [at 42.5 µM].
Still for that read-out and setting: the value for `O=C1Nc2ccc([N+](=O)[O-])cc2C1=O` was 6.07%; that for `OCc1ccccc1O` was -5.49% [at 42.5 µM]; that for `CC(C)(CO)[C@@H](O)C(=O)NCCC(=O)O` was -8.06%.
The same measure, in the same setting: the value for `CN1CCN(c2c(F)cc3c(=O)c(C(=O)O)cn(CCF)c3c2F)CC1` was -5.67% [at 42.5 µM]; that for `CC(C)C(=O)OCC(C)(C)C(O)C(C)C` (stereo not given) was -8.75%; that for `C=CCCC=C` was 2.13%.
In the case of `O=C(O)C(=O)Cc1c[nH]c2ccccc12`, the “activation” value was 7.28%.
Still for that read-out and setting: the value for `CCOC(=O)[C@H](CCc1ccccc1)N[C@@H](C)C(=O)N1Cc2cc(OC)c(OC)cc2C[C@H]1C(=O)O` was -6.57% [at 42.5 µM]; that for `CCCCOc1cc(C(=O)NCCN(CC)CC)c2ccccc2n1` was -4.98% [at 42.5 µM].
On to `O=C(CC(=O)C(F)(F)F)c1ccccc1`, for which the Potency was 17.5 µM (active).
For `CCCCCCC`, the “activation” value was -12.9%.
Still for that read-out and setting: the value for `FC(F)(F)C(F)(F)C(F)(F)C(F)(F)C(F)(F)C(F)(F)C(F)(F)C(F)(F)Br` was 1.09% [at 42.5 µM]; that for `O=C1CCCCCCCCCCC(=O)OCCO1` was -20%; that for `CCOC(=O)NCCC[Si](OCC)(OCC)OCC` was 6.11%.
Same read-out and setting: the value for `Cc1nc(-c2ccccn2)ncc1C(=O)Nn1cc(C)c2cc(F)ccc21` was 9.41%; that for `CCCCNC(=S)NCCCC` was -11.8%; that for `O=c1[nH]c(=O)n([C@H]2C[C@H](O)[C@@H](CO)O2)cc1C(F)(F)F` was -7.88% [at 42.5 µM].
Still for that read-out and setting: the value for `CN(C)C(=O)NC1(c2ccccc2)CCN(CCC[C@]2(c3ccc(Cl)c(Cl)c3)CCCN(C(=O)c3ccccc3)C2)CC1` was -9.82% [at 19 µM].
As to `COC(=O)c1ccc(OC)cc1`, the “activation” value was 0.707%.
On the same count and under the same terms, the value for `COc1ccccc1OCC(O)COC(N)=O` (stereo not given) was -4.59% [at 42.5 µM].
The same measure, in the same setting: to `CC1=CC(=O)CC(C)(C)C1=O` belongs 3.04%; to `CC(C)=CCC[C@](C)(O)[C@@H]1CC=C(C)CC1`, 5.41%.
`CCN1CC(CCN2CCOCC2)C(c2ccccc2)(c2ccccc2)C1=O` (stereo not given): the “activation” value was 2.66% [at 42.5 µM].
On the same count and under the same terms, the value for `CC1CN(c2ccccc2)NC1=O` (stereo not given) was 18.3%; that for `NCCCN1CCN(CCCN)CC1` was 6.54%; that for `Cc1cc2nc(N)sc2cc1C` was -13.8%.
Still for that read-out and setting: to `Cc1c(N)cccc1N` belongs 9.7%; to `CC(=O)Oc1cc(C(C)C)c(OCCN(C)C)cc1C`, -1.41% [at 42.5 µM].
Still for that read-out and setting: to `Cc1ncc(CO)c(CN)c1O` belongs -2.76% [at 42.5 µM].
